Sampled rows, rich in hits. Any-hit rate of the full collection: about 0.78%.
BJeLR lethal: MLPCN primary cell-based screen for lethality selective to Ras in HRASV12 cells. BJeLR (HRASV12) viability, CellTiter-Glo ATP luminescence, 48 h. inhibition, % (concentration not given with the values). 300,000 compounds, 0.17% hits. AID 1554, 2009; in the data active = inhibition above about 50%
3CLpro inhibitor: SARS-CoV 3CLpro protease inhibitors, primary screen, biochemical, quenched FRET. Replicase polyprotein 1ab (Severe acute respiratory syndrome coronavirus), P0C6X7. recombinant SARS-CoV 3CLpro, quenched FRET peptide cleavage. inhibition, % at 6 µM. 290,000 compounds, 0.14% hits. AID 1706, 2009; in the data active = inhibition above about 12%
SSB-PriA inh: inhibitors of Klebsiella pneumoniae PriA binding to SSB C-terminal tail, primary screen, biochemical, AlphaScreen; PriA–SSB C-terminal tail interaction (Klebsiella pneumoniae); AlphaScreen SSBct-PriA binding, biotinylated peptide; inhibition, % at 33 µM; 430,000 compounds, 0.6% hits; AID 1272365, 2023; in the data active = inhibition mostly above about 37%, no sharp cut-off; inactive = mostly below about 20%;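 note: plate controls were negative control peptide for no effect and reference peptide for full effect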
* marks the source's active call; other numbers are inactive results.

How did CCOC(=O)c1oc2ccccc2c1NC(=O)c1ccc(Oc2ccccc2)cc1 do in these assays?
SSB-PriA inh: 0

Results for COc1ccccc1-c1nnc2sc(-c3ccc(N(C)C)cc3)nn12 ?
BJeLR lethal: 53*; 3CLpro inhibitor: 3; SSB-PriA inh: -15

What do the screens show for `O=S(=O)(NCCCN1CCOCC1)c1cccc2cnccc12`?
SSB-PriA inh: 3

What do the screens show for `Cc1cccc(NC(=O)c2c(N)c(C(=O)c3ccc(Cl)cc3)n3ccccc23)c1C`?
SSB-PriA inh: -10

How did O=C(Nc1nc(-c2ccc(Cl)cc2Cl)cs1)c1ccccc1 do in these assays?
SSB-PriA inh: -4

Results for Cc1cccc(C=Nc2sc3c(c2C(=O)OC(C)(C)C)CCN(C)C3)c1O ?
SSB-PriA inh: 45*

Results for COCC(=O)NCCn1ncc2c(=O)n(Cc3cccc(C)c3)cnc21 ?
SSB-PriA inh: -4

How did COc1cc(OC)cc(C(=O)Nc2ccc3nc(C)n(-c4ccc(F)cc4)c(=O)c3c2)c1 do in these assays?
SSB-PriA inh: -5

What do the screens show for `N#Cc1nc(-c2ccc(OCc3ccc(Cl)cc3)cc2)oc1N1CCC(C(N)=O)CC1`?
BJeLR lethal: 10; 3CLpro inhibitor: 1; SSB-PriA inh: -4

What do the screens show for `O=C(CCS(=O)(=O)c1ccccc1)N1CCc2nc3ccccn3c(=O)c2C1`?
SSB-PriA inh: 2

How did O=C(CN1CCCc2ccccc21)N/N=C\C=C/c1ccccc1 do in these assays?
SSB-PriA inh: 39*

Results for COc1ccc(-c2ccc(=O)n(Cc3nc(-c4cccc(Br)c4)no3)n2)cc1OC ?
SSB-PriA inh: -22

How did O=C(CSc1ccccn1)Nc1ccc(NC(=O)CSc2ccccn2)cc1 do in these assays?
BJeLR lethal: -1; 3CLpro inhibitor: -1; SSB-PriA inh: -6

How did O=C(NCc1cnn2ccccc12)Nc1ccccc1F do in these assays?
SSB-PriA inh: -14

How did CN1CCN(S(=O)(=O)c2cccc(C(=O)Nc3nc(-c4ccccn4)cs3)c2)CC1 do in these assays?
SSB-PriA inh: 124*

How did CCOc1ccccc1C(=O)Nc1ccc2c(c1)CCCN2C(=O)c1cccs1 do in these assays?
SSB-PriA inh: -6

What do the screens show for `CCOc1ccc(N2CCN(CC(=O)N(C)C)C2=O)cc1`?
SSB-PriA inh: -4

How did Cc1ccc(C(C#N)c2ccc3c(C(F)(F)F)cc(C(F)(F)F)nc3n2)cc1 (stereo unspecified) do in these assays?
BJeLR lethal: 3; 3CLpro inhibitor: 4; SSB-PriA inh: 30

Results for O=C(O)/C(=C\c1ccccc1OC(F)F)c1ccc(-c2ccccc2)cc1 ?
BJeLR lethal: -6; 3CLpro inhibitor: 4; SSB-PriA inh: -4

Results for COc1ccc(NC(=O)N2CCN(S(=O)(=O)c3ccc(F)cc3)CC2)c(OC)c1 ?
BJeLR lethal: 4; 3CLpro inhibitor: 2; SSB-PriA inh: -14

How did O=C(CCC1CCCCC1)NCCCn1nc(-c2ccco2)ccc1=O do in these assays?
SSB-PriA inh: -15

How did O=C(Nc1ccc2c(c1)OCCO2)c1csc2nc(-c3ccc(F)cc3)cn12 do in these assays?
SSB-PriA inh: -16

What do the screens show for `Cc1cc(=O)[nH]c(-n2nc(C3CC3)cc2NC(=O)C2c3ccccc3Oc3ccccc32)n1`?
SSB-PriA inh: -5

What do the screens show for `Cc1cc([C@@H](O)CCNC(=O)C2(c3ccc(Cl)cc3)CCCC2)c(C)o1`?
SSB-PriA inh: -5

How did O=S(=O)(O)c1cc(O)c2c(O)c(N=Nc3cc(Cl)ccc3O)c(S(=O)(=O)O)cc2c1 do in these assays?
BJeLR lethal: 21; 3CLpro inhibitor: 6; SSB-PriA inh: 58*

What do the screens show for `O=C(CSc1cccc2cccnc12)N1CCCCCC1`?
SSB-PriA inh: 102*

What do the screens show for `COC(=O)c1ccc(S(=O)(=O)NCCn2ccnc2-c2ncccn2)cc1`?
SSB-PriA inh: 96*

What do the screens show for `Cc1ccc(C)c2sc(N(CCCn3ccnc3)C(=O)c3ccco3)nc12`?
SSB-PriA inh: -20

How did [O-]c1ccccc1-[n+]1c(-c2ccccc2)cc(-c2ccccc2)cc1-c1ccccc1 do in these assays?
BJeLR lethal: 63*

Results for Cc1nc(N2CCCC2)nc(C)c1NS(=O)(=O)c1ccccc1F ?
SSB-PriA inh: -1

Results for CCCN1CCCc2cc(CCNS(=O)(=O)Cc3ccccc3)ccc21 ?
SSB-PriA inh: 94*

Results for Cc1n[nH]c(C)c1S(=O)(=O)N1CCN(Cc2nc3ccccc3[nH]2)CC1 ?
SSB-PriA inh: -6

What do the screens show for `O=S(=O)(Cc1ccccc1)NCCc1cccc(Cl)c1`?
BJeLR lethal: 2; 3CLpro inhibitor: 1; SSB-PriA inh: -22

Results for O=C(Nc1ccc(Nc2ccc(-n3cccn3)nn2)cc1)c1ccccc1C(F)(F)F ?
SSB-PriA inh: 5

Results for COc1cccc2cc(-c3nnc(NC(=O)c4cccc(S(C)(=O)=O)c4)o3)oc12 ?
SSB-PriA inh: 90*

What do the screens show for `C[C@](O)(CNC(=O)c1c(F)cccc1F)c1ccc(-c2ccccc2)cc1`?
SSB-PriA inh: -16

How did N#CC(c1ccccc1)c1ccc2c(C(F)(F)F)cc(C(F)(F)F)nc2n1 (stereo unspecified) do in these assays?
BJeLR lethal: 14; 3CLpro inhibitor: 0; SSB-PriA inh: 77*

What do the screens show for `CCCCc1ccc(C(=O)O)nc1`?
SSB-PriA inh: 87*

What do the screens show for `COc1cc(C=NNc2ccc(S(=O)(=O)Nc3ccccc3C(=O)O)cc2[N+](=O)[O-])ccc1O`?
SSB-PriA inh: 49*

What do the screens show for `COc1ccc(C2NCCc3c2[nH]c2ccccc32)cc1COc1ccc(F)cc1` (stereo unspecified)?
BJeLR lethal: -4; 3CLpro inhibitor: -1; SSB-PriA inh: 25

What do the screens show for `CC1CC(C)CN(S(=O)(=O)c2ccc(C(=O)Nc3ccc(F)cc3F)cc2)C1` (stereo unspecified)?
SSB-PriA inh: -24

Results for COC(=O)c1sc(N2C(=O)C(O)=C(C(=O)c3ccc(C)o3)C2c2ccc([N+](=O)[O-])cc2)nc1C (stereo unspecified) ?
BJeLR lethal: -5; 3CLpro inhibitor: 4; SSB-PriA inh: 8

How did Cc1nc(C)c(C(=O)NCC#CCN(C)Cc2ccccc2)s1 do in these assays?
SSB-PriA inh: -4

How did Nc1nc(-c2ccccn2)nc(N)c1Cc1c(F)cccc1Cl do in these assays?
BJeLR lethal: 6; 3CLpro inhibitor: -2; SSB-PriA inh: 35

How did CN(C)c1ccc(-c2nnc3sc(-c4ccccn4)nn23)cc1 do in these assays?
SSB-PriA inh: 74*

What do the screens show for `CCC(CO)Oc1cc(NCc2ccc(Cl)cc2Cl)c2ncn(C(C)C)c2c1` (stereo unspecified)?
SSB-PriA inh: 39*

How did O=C1c2ccccc2-c2cccnc21 do in these assays?
BJeLR lethal: -2; 3CLpro inhibitor: -7; SSB-PriA inh: 5

How did O=C(COc1ccc(Cl)cc1Cl)N(CC(F)(F)F)C1CCOCC1 do in these assays?
SSB-PriA inh: 11

Results for O=C1N(c2ccccc2)C[C@@H]2C[C@@H](c3cc4ccccc4o3)N3CCC[C@@]123 ?
BJeLR lethal: 51*; 3CLpro inhibitor: 2; SSB-PriA inh: -8

How did CC(O)CN1CCN(S(=O)(=O)c2ccc(C(F)(F)F)cc2)CC1 (stereo unspecified) do in these assays?
SSB-PriA inh: -3

How did COc1ccc(/C=C/c2nc3ccccc3n2C)cc1 do in these assays?
BJeLR lethal: 80*; 3CLpro inhibitor: -2; SSB-PriA inh: -22

How did CCCCCCCCn1c(NS(=O)(=O)c2ccc(F)cc2)c(S(=O)(=O)c2ccc(C)cc2)c2nc3ccccc3nc21 do in these assays?
SSB-PriA inh: 44
